Measurements published in PubChem BioAssay.
The source made the active and inactive calls. Unless noted, the rule behind the calls is not given here.

How the values were obtained:
[1] = compounds binding Alexa647 anti-His antibody – biochemical, small-molecule microarray, 635 nm fluorescence, artefact control for SMM control protein annotation, primary screen (AID 1128); conditions: higher = more signal;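 note: score merges feature fluorescence with signal-to-noise for each printed compound spot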
[2] = system: Human papillomavirus type 1a E7 protein (residues 1-88); assay: HPV1a E7 small-molecule binders, primary screen, biochemical, small-molecule microarray, residues 1-88, 635 nm (AID 1129); conditions: small-molecule microarray binding, fluorescence 635 nm; higher = more signal
[3] = target: Focal adhesion kinase 1 (Homo sapiens) (UniProt Q05397); assay: PTK2 protein binding on printed compound slides – biochemical, small-molecule microarray, 635/667 nm fluorescence, BSA, DTT, primary screen (AID 1130); conditions: 635 nm fluorescence, higher = more signal;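 note: composite of spot emission at 667 nm and signal to noise over triplicate slides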
[4] = system: Fibrinogen (Alexa647-labelled); assay: Alexa647-fibrinogen binding to printed small molecules – biochemical, small-molecule microarray, 635/667 nm fluorescence, artefact control for SMM control-protein annotation, profiling panel (AID 1131); conditions: fibrinogen-A647 binding fluorescence, higher = more signal;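 note: z-score merges 667 nm fluorescence with per-spot signal-to-noise over triplicate slides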
[5] = target: Follistatin (Homo sapiens) (UniProt P19883); assay: FST protein binding to printed compounds – biochemical, small-molecule microarray, 635/667 nm fluorescence, primary screen (AID 1132); conditions: 635 nm fluorescence, higher = more signal
[6] = target: Fibroblast growth factor 2 (Homo sapiens) (UniProt P09038); assay: basic fibroblast growth factor binding to printed compounds – biochemical, small-molecule microarray, 635/667 nm fluorescence, primary screen (AID 1133); conditions: FGF2, fluorescence 635/667, higher = more signal
[7] = JC-1 mitochondrial potential readout, lung cancer cells – cell-based, A549, JC-1 fluorescence, basal, 24 h, 100 nL, profiling panel (AID 1138); conditions: higher = more signal;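 note: A549 lung adenocarcinoma cells under basal conditions with no added stimulus; test concentration not given here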
Lefty1 = Lefty1 protein binding to printed compounds – biochemical, small-molecule microarray, 635/667 nm fluorescence, primary screen (AID 1139); conditions: fluorescence 635/667, higher = more signal
[8] = system: wheat germ agglutinin (Triticum aestivum), Alexa647-labelled; assay: Alexa647-WGA lectin binding to printed small molecules – biochemical, small-molecule microarray, 635/667 nm fluorescence, artefact control for SMM control-protein annotation, profiling panel (AID 1140); conditions: WGA-A647 binding, 635 nm fluorescence, higher = more signal;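 note: score merges 667 nm feature emission with signal to noise over triplicate slides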
[9] = target: Luciferin 4-monooxygenase (Photinus pyralis) (UniProt P08659); assay: inhibition of purified Photinus pyralis luciferase – biochemical, luminescence, purified enzyme, 2006 set, primary screen (AID 1141); conditions: purified firefly luciferase, SteadyGlo luminescence, 30 min; higher = more signal, called active from +8 up or from −8 down;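 note: cell-free assay with purified firefly luciferase at 100 ng per well in PBS; test concentration not given here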
[10] = system: Wnt5a (protein binding on small-molecule microarray); assay: small molecules binding Wnt5a protein – biophysical, small-molecule microarray, 635/667 nm fluorescence, primary screen (AID 1142); conditions: 635 nm fluorescence, higher = more signal;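 note: fluorescence read at 667 nm with signal to noise per printed feature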
[11] = ATP-based viability of Huh7 replicon cells – cell-based, CellTiter-Glo luminescence, basal, 48 h, cytotoxicity control for HCV replication inhibitor project, primary screen (AID 1143); conditions: higher = more signal, called active from +8 up or from −8 down;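 note: Huh7 hepatoma cells carrying a hepatitis C replication reporter with no stimulus; test concentration not given here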
[12] = Pseudomonas biofilm growth suppression – PAO1 strain, BacTiter-Glo luminescence, LB-PBS, primary screen (AID 1144); conditions: P. aeruginosa PAO1 biofilm, 12 h, higher = more signal
[13] = basal CRE-LacZ reporter activity in PC12 – cell-based, unstimulated, primary screen (AID 1145); conditions: no forskolin, luminescence, 4.5 h, higher = more signal, called active from +8 up or from −8 down
[14] = forskolin-driven CRE-LacZ activity in PC12 – cell-based, CRE-LacZ reporter, forskolin-stimulated, primary screen (AID 1146); conditions: luminescence, 4.5 h, higher = more signal, called active from +8 up or from −8 down;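 note: PC12 cells with 6xCRE LacZ reporter stimulated by forskolin 10 µM; beta-galactosidase reporter signal reflecting CREB driven transcription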
[15] = target: Streptavidin (Streptomyces avidinii) (UniProt P22629); assay: compounds binding control protein streptavidin – biophysical, small-molecule microarray, 635/667 nm fluorescence, artefact control for SMM compound annotation, primary screen (AID 1147); conditions: higher = more signal;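 note: signal reflects streptavidin binding to arrayed compounds as a control protein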
[16] = probe aInhba binding on compound microarray – biochemical, small-molecule microarray, 635/667 nm fluorescence, primary screen (AID 1148); conditions: higher = more signal;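 note: score merges 667nm spot fluorescence with signal-to-noise for antibody binding to printed compounds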
Torsin-1A (Homo sapiens) [17] = target: Torsin-1A (Homo sapiens) (UniProt O14656); assay: TOR1A wild-type binding on microarray – cell lysate, small-molecule microarray, lysate, 635/667 nm, primary screen (AID 1149); conditions: COS7 hTOR1A-WT lysate, 635 nm fluorescence, higher = more signal
Torsin-1A (Homo sapiens) [18] = target: Torsin-1A (Homo sapiens) (UniProt O14656); assay: torsin A mutant lysate binding on microarrays – cell lysate, small-molecule microarray, COS7 lysate, 635/667 nm fluorescence, primary screen (AID 1150); conditions: COS7 hTOR1A mutant lysate, 635 nm fluorescence, higher = more signal;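 note: score pools 667 nm emission and signal to noise measuring lysate protein binding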
[19] = system: Sonic hedgehog protein (Shh); assay: Sonic hedgehog microarray binding compounds – biochemical, small-molecule microarray, 635/667 nm fluorescence, primary screen (AID 1151); conditions: 635 nm fluorescence, higher = more signal;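 note: Shh protein binding to compounds spotted on small-molecule microarray slides; score combines spot fluorescence intensity with signal-to-noise across triplicate slides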

Sequence of Follistatin (Homo sapiens) (P19883 whole entry, looked up): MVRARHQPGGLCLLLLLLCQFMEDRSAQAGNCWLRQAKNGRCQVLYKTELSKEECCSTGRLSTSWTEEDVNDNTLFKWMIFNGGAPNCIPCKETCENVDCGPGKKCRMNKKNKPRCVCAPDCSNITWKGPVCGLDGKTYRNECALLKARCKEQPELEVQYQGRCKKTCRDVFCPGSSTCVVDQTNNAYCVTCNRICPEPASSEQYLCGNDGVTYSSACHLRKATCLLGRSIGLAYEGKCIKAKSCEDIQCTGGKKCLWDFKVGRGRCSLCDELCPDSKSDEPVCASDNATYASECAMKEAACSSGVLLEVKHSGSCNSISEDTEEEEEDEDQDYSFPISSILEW
Sequence of Torsin-1A (Homo sapiens) (O14656 whole entry, looked up): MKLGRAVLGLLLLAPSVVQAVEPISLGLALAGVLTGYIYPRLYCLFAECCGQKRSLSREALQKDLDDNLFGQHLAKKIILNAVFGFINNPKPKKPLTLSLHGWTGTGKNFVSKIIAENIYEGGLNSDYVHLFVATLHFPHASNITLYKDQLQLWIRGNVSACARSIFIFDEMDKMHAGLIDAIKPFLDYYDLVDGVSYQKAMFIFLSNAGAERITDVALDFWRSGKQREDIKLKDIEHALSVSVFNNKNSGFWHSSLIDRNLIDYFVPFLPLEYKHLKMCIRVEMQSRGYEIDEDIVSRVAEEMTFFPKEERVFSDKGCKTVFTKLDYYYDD
Sequence of Streptavidin (Streptomyces avidinii) (P22629 whole entry, looked up): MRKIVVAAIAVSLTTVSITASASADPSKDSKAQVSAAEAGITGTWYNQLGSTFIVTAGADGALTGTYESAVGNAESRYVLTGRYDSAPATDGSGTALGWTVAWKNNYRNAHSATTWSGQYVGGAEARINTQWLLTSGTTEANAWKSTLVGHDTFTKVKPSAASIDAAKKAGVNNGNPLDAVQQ
Sequence of Focal adhesion kinase 1 (Homo sapiens) (Q05397 whole entry, looked up): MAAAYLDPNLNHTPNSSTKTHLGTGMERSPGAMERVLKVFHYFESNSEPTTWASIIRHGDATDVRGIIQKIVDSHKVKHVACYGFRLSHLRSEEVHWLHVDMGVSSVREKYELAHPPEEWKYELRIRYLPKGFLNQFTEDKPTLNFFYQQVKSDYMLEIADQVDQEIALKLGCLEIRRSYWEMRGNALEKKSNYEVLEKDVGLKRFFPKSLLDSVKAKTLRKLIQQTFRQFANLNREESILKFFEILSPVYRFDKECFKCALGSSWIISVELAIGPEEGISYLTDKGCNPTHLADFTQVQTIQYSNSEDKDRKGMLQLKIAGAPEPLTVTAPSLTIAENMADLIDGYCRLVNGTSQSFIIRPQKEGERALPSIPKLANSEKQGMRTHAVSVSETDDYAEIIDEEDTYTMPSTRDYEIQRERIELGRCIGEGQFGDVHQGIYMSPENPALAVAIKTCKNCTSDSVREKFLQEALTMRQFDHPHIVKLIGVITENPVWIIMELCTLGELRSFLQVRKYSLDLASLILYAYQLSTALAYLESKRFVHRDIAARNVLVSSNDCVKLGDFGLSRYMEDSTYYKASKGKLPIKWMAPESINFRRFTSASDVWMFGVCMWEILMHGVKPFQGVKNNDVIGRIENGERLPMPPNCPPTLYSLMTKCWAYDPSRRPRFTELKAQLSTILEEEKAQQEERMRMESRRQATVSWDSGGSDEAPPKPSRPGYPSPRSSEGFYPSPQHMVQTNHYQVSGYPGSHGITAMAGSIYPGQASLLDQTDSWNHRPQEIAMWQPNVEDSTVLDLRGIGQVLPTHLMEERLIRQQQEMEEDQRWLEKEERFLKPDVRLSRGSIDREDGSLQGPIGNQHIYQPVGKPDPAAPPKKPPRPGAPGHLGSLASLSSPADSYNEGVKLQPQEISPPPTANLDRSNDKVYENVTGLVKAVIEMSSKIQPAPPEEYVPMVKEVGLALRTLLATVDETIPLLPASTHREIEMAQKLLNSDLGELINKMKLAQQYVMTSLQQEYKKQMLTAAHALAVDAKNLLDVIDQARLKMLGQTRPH
Sequence of Fibroblast growth factor 2 (Homo sapiens) (P09038 whole entry, looked up): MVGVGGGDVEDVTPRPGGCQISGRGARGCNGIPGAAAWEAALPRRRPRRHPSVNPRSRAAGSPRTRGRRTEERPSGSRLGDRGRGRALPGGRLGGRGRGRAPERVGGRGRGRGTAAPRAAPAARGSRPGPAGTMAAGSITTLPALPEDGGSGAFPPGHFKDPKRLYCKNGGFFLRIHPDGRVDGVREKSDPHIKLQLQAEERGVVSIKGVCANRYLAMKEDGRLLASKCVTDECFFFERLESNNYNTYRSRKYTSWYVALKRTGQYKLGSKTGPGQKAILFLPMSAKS
Sequence of Luciferin 4-monooxygenase (Photinus pyralis) (P08659 whole entry, looked up): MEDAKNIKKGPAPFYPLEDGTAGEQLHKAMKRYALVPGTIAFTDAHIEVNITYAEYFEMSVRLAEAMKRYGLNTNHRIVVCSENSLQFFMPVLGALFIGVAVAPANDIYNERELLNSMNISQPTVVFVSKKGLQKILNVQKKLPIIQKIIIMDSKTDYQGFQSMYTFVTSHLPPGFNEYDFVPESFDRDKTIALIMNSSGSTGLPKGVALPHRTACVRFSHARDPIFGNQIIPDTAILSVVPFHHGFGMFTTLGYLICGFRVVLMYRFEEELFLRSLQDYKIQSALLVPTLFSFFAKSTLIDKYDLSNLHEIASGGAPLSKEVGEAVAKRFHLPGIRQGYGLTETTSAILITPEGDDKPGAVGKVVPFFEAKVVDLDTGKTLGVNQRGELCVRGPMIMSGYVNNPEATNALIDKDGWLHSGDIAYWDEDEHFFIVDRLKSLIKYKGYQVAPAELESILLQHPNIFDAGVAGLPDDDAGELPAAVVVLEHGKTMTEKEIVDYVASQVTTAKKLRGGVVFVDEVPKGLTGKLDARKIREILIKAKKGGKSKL

CON=C(C)CCC(=O)OC[C@H]1O[C@H](c2ccccc2)C=C[C@@H]1Oc1ccc(OC)cc1
composite z-score [1]: 1.25
composite z-score [2]: -0.623
composite z-score [3]: -0.0144
composite z-score [4]: -0.45
composite z-score [5]: 0.252
composite z-score [6]: 0.48
z-score [7]: 0.472
composite z-score (Lefty1): 0.415
composite z-score [8]: -0.551
z-score [9]: 0.236 (inactive)
composite z-score [10]: 0.564
z-score [11]: -0.539 (inactive)
z-score [12]: -0.38 (inactive)
z-score [13]: 1.88 (inactive)
z-score [14]: -0.0322 (inactive)
composite z-score [15]: 0.0584
composite z-score [16]: -0.0963
composite z-score (Torsin-1A (Homo sapiens) [17]): 0.0952
composite z-score (Torsin-1A (Homo sapiens) [18]): -0.013
composite z-score [19]: 0.556

CO[C@H]1COC(=O)CC=C[C@@H](C)[C@H](NS(=O)(=O)c2ccc(C)cc2)COC(=O)CCC[C@@H]1C
composite z-score [1]: 0.167
composite z-score [2]: -0.21
composite z-score [3]: 0.193
composite z-score [4]: 0.19
composite z-score [5]: 0.785
composite z-score [6]: 0.579
z-score [7]: -1.07
composite z-score (Lefty1): 0.962
composite z-score [8]: -0.0807
z-score [9]: 1.03 (inactive)
composite z-score [10]: 0.118
z-score [11]: -0.279 (inactive)
z-score [12]: -0.365 (inactive)
z-score [13]: -1.13 (inactive)
z-score [14]: -0.198 (inactive)
composite z-score [15]: 0.439
composite z-score [16]: -0.239
composite z-score (Torsin-1A (Homo sapiens) [17]): 0.815
composite z-score (Torsin-1A (Homo sapiens) [18]): 0.819
composite z-score [19]: 0.417

CCOC(=O)[C@H](CC(C)C)NC(=O)CCC1CC(OC(=O)NCc2ccc3c(c2)OCO3)CC2(CCCC(COC(=O)NCCCN3CCCC3=O)O2)O1 (stereo not given in full)
composite z-score [1]: 0.581
composite z-score [2]: 1.15
composite z-score [3]: 0.115
composite z-score [4]: 0.741
composite z-score [5]: 0.476
composite z-score [6]: 1.12
z-score [7]: 1.26
composite z-score (Lefty1): 0.803
composite z-score [8]: 0.911
z-score [9]: 0.0579 (inactive)
composite z-score [10]: 0.353
z-score [11]: -0.255 (inactive)
z-score [12]: -0.767 (inactive)
z-score [13]: 0.0167 (inactive)
z-score [14]: -0.413 (inactive)
composite z-score [15]: 0.657
composite z-score [16]: 0.0154
composite z-score (Torsin-1A (Homo sapiens) [17]): 0.232
composite z-score (Torsin-1A (Homo sapiens) [18]): 0.92
composite z-score [19]: 1.74

COc1cc(O)c(C(=O)C=Cc2ccc3c(c2)OCO3)c(OC)c1
composite z-score [1]: -0.132
composite z-score [2]: -1.44
composite z-score [3]: 0.0276
composite z-score [4]: 0.0337
composite z-score [5]: 0.4
composite z-score [6]: -0.19
z-score [7]: 0.209
composite z-score (Lefty1): 0.707
composite z-score [8]: 0.393
z-score [9]: -5.1 (inactive)
composite z-score [10]: 0.0926
z-score [11]: -2.56 (inactive)
z-score [12]: 1.1 (inactive)
z-score [13]: 0.286 (inactive)
z-score [14]: 0.528 (inactive)
composite z-score [15]: -0.379
composite z-score [16]: -0.0332
composite z-score (Torsin-1A (Homo sapiens) [17]): -0.404
composite z-score (Torsin-1A (Homo sapiens) [18]): -0.19
composite z-score [19]: 0.782

CCOC(=O)[C@H](CC(C)C)NC(=O)CCC1CC(OC(=O)NCc2cccc3ccccc23)CC2(CCCC(COC(=O)NCCCN3CCCC3=O)O2)O1 (stereo not given in full)
composite z-score [1]: 0.551
composite z-score [2]: 1.06
composite z-score [3]: 0.205
composite z-score [4]: 0.634
composite z-score [5]: 0.745
composite z-score [6]: 0.737
z-score [7]: -0.754
composite z-score (Lefty1): 0.925
composite z-score [8]: 0.662
z-score [9]: 0.974 (inactive)
composite z-score [10]: -0.144
z-score [11]: -0.961 (inactive)
z-score [12]: -0.908 (inactive)
z-score [13]: -0.437 (inactive)
z-score [14]: 0.501 (inactive)
composite z-score [15]: 0.286
composite z-score [16]: -0.128
composite z-score (Torsin-1A (Homo sapiens) [17]): 0.316
composite z-score (Torsin-1A (Homo sapiens) [18]): 0.299
composite z-score [19]: 0.956

CC(CCN1CCCc2nc(C)c(C)cc21)=NO[C@@H](C)c1cc(-c2c(C)cc(C)cc2C)no1
composite z-score [1]: 1.4
composite z-score [2]: 0.314
composite z-score [3]: 0.514
composite z-score [4]: 0.745
composite z-score [5]: 0.427
composite z-score [6]: 0.388
z-score [7]: 1.91
composite z-score (Lefty1): 0.643
composite z-score [8]: 0.605
z-score [9]: 0.0678 (inactive)
composite z-score [10]: 0.0353
z-score [11]: -0.636 (inactive)
z-score [12]: -0.501 (inactive)
z-score [13]: -0.0591 (inactive)
z-score [14]: -0.559 (inactive)
composite z-score [15]: 0.327
composite z-score [16]: 0.111
composite z-score (Torsin-1A (Homo sapiens) [17]): 0.464
composite z-score (Torsin-1A (Homo sapiens) [18]): -0.184
composite z-score [19]: 0.54

COc1cccc([C@H]2Oc3ccc(OC)cc3C(=NOC[C@@H](C)[C@H](OCc3ccccc3)C(C)C)[C@@H]2O)c1
composite z-score [1]: 1.78
composite z-score [2]: 0.321
composite z-score [3]: 0.0885
composite z-score [4]: 0.069
composite z-score [5]: 0.232
composite z-score [6]: 0.0521
z-score [7]: -0.789
composite z-score (Lefty1): 0.709
composite z-score [8]: 0.872
z-score [9]: -0.0981 (inactive)
composite z-score [10]: 0.276
z-score [11]: -0.324 (inactive)
z-score [12]: 0.508 (inactive)
z-score [13]: 0.666 (inactive)
z-score [14]: 0.649 (inactive)
composite z-score [15]: -0.234
composite z-score [16]: -0.106
composite z-score (Torsin-1A (Homo sapiens) [17]): 0.577
composite z-score (Torsin-1A (Homo sapiens) [18]): 0.83
composite z-score [19]: 0.115

COC(=O)[C@H](C)NC(=O)CCC1CC(OC(=O)NCc2ccc3c(c2)OCO3)CC2(CCCC(COC(=O)NCC3CCCCC3)O2)O1 (stereo not given in full)
composite z-score [1]: 0.807
composite z-score [2]: 1.16
composite z-score [3]: 0.408
composite z-score [4]: 0.52
composite z-score [5]: 0.533
composite z-score [6]: 0.77
z-score [7]: -0.00341
composite z-score (Lefty1): 0.97
composite z-score [8]: 0.723
z-score [9]: 1.16 (inactive)
composite z-score [10]: 0.283
z-score [11]: -0.643 (inactive)
z-score [12]: -0.112 (inactive)
z-score [13]: 0.104 (inactive)
z-score [14]: 1.35 (inactive)
composite z-score [15]: 0.543
composite z-score [16]: -0.0719
composite z-score (Torsin-1A (Homo sapiens) [17]): 0.174
composite z-score (Torsin-1A (Homo sapiens) [18]): 0.433
composite z-score [19]: 1.72

Cc1ccc(S(=O)(=O)N[C@@H]2COC(=O)[C@@H](C)COC(=O)CC=C[C@H]2C)cc1
composite z-score [1]: 0.204
composite z-score [2]: 0.389
composite z-score [3]: -0.033
composite z-score [4]: 0.466
composite z-score [5]: 0.516
composite z-score [6]: 0.636
z-score [7]: 0.493
composite z-score (Lefty1): 0.383
composite z-score [8]: -0.0537
z-score [9]: -0.836 (inactive)
composite z-score [10]: -0.278
z-score [11]: 0.215 (inactive)
z-score [12]: -0.736 (inactive)
z-score [13]: -0.116 (inactive)
z-score [14]: -0.549 (inactive)
composite z-score [15]: 0.095
composite z-score [16]: 0.0633
composite z-score (Torsin-1A (Homo sapiens) [17]): 0.399
composite z-score (Torsin-1A (Homo sapiens) [18]): 0.366
composite z-score [19]: 0.472

COC(=O)CC=C[C@@H](C)[C@@H](C=NO[C@@H](C)c1cn([C@H](CO)Cc2ccccc2)nn1)OC
composite z-score [1]: 2.93
composite z-score [2]: 0.168
composite z-score [3]: -0.0296
composite z-score [4]: 0.578
composite z-score [5]: 0.293
composite z-score [6]: 0.411
z-score [7]: 0.269
composite z-score (Lefty1): 0.579
composite z-score [8]: 0.084
z-score [9]: -2.11 (inactive)
composite z-score [10]: -0.251
z-score [11]: -0.323 (inactive)
z-score [12]: -0.54 (inactive)
z-score [13]: 0.597 (inactive)
z-score [14]: 0.0826 (inactive)
composite z-score [15]: 0.303
composite z-score [16]: -0.128
composite z-score (Torsin-1A (Homo sapiens) [17]): 0.652
composite z-score (Torsin-1A (Homo sapiens) [18]): 0.278
composite z-score [19]: 0.469
